A word on the AC50: it is the concentration giving half of the maximal activity seen.

Molecules are shown by their SMILES. Records with an inconclusive call do not appear. The source made the active and inactive calls. How the source made its calls: active means hit-call score of the fitted dose curve at least 0.9, where 1 is the maximum; inconclusive means response in the unintended direction; inactive means score below 0.9.

This passage reports outcome and AC50 results from PubChem BioAssay (EPA / NIEHS).

Chain of human Peroxisome Proliferator-activated Receptor delta (PPARd), PPARD (gene 5467) (Q03181 whole entry, looked up, the tested form may be a part): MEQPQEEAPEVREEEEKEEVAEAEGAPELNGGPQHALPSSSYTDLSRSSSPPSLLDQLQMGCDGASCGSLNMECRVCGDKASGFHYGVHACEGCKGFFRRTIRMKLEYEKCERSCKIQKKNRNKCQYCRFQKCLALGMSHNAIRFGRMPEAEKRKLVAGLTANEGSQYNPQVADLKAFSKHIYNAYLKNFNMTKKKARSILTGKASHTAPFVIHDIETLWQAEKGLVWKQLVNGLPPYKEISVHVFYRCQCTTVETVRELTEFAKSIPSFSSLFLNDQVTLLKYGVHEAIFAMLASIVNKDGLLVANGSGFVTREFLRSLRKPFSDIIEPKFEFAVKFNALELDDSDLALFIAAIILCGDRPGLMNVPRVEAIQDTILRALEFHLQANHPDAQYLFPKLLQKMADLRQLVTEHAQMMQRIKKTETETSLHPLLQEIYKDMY
Chain of Peroxisome proliferator-activated receptor gamma (Homo sapiens) (P37231 whole entry, looked up, the tested form may be a part): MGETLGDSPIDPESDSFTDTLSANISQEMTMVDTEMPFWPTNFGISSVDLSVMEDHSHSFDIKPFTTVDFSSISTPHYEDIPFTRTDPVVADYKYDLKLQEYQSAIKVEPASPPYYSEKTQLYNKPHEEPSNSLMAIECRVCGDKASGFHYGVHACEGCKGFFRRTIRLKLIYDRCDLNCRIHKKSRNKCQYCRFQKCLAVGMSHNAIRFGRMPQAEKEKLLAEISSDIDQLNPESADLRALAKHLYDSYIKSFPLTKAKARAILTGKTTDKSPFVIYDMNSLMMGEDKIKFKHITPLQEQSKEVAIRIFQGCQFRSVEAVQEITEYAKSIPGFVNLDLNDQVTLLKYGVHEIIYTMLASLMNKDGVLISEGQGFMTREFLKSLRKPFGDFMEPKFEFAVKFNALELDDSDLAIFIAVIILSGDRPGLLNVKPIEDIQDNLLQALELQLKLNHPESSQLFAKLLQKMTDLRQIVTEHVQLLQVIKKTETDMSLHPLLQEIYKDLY

The first assay has as its target human Peroxisome Proliferator-activated Receptor delta (PPARd), PPARD (gene 5467) (UniProt Q03181). The assay can be described thus: ATG_PPARd_TRANS: Attagene TRANS-FACTORIAL HepG2 Assay for human Peroxisome Proliferator-activated Receptor delta (PPARd) (AID 2283002). The method in brief:
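Fluorescence from capillary electrophoresis of labelled RT-PCR reporter fragments gives the signal; DMSO sets baseline. Cells: HepG2 transiently carrying GAL4-UAS reporter units plus chimeric nuclear receptor-Gal4 proteins, exposed to chemicals for 24 h.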
On to `O=C1Cc2ccccc2N1c1c(Cl)cccc1Cl`, for which the compound was called inactive.

For the compound `CCC(=O)C=Cc1ccc(OC)cc1`, the compound was classed as inactive.

As to `C[C@]12CC[C@@H]3c4ccc(O)cc4CC[C@H]3[C@@H]1CC[C@@H]2OC(=O)CCC1CCCC1`, the compound was classed as inactive.

In the case of `CCCCCCCC(OC)OC`, the outcome was inactive.

The target of a further assay is human Retinoic Acid Receptor beta (RARb), RARB (gene 5915) (UniProt P10826). The assay can be described thus: ATG_RARb_TRANS: Attagene TRANS-FACTORIAL HepG2 Assay for human Retinoic Acid Receptor beta (AID 2283004). Put shortly: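 Transient transfection of HepG2 with multiple reporter units → chemical dosing, 24 h → total RNA isolation → RT with oligo(dT) → reporter-specific PCR, 6-FAM primer extension, HpaI digest → capillary electrophoresis. Positive direction vs DMSO control.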
Chain of human Retinoic Acid Receptor beta (RARb), RARB (gene 5915) (P10826 whole entry, looked up): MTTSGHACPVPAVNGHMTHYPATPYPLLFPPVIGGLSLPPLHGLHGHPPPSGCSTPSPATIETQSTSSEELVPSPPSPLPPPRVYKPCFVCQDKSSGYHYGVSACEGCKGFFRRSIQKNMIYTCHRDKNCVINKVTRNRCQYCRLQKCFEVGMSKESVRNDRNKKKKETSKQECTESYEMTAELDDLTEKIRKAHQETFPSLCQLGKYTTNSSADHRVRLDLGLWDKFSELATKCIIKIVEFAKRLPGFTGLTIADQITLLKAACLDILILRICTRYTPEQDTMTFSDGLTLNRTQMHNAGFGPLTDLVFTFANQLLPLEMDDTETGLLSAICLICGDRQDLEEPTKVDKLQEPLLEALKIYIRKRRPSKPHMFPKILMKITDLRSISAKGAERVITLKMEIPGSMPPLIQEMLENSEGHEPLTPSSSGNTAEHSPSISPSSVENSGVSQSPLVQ
Take `CC(O)COc1ccccc1` (configuration not stated): the outcome was inactive.

Turning to `c1cc[nH]c1`, the compound was called inactive.

Regarding `CCN(CCC#N)c1ccccc1`, the compound was called inactive.

As for `CCCCCCCCCCCCCCCC(=O)OC`, the compound was classed as inactive.

For the compound `Cc1ccc(S(=O)(=O)O)cc1`, the outcome was inactive.

`CC=O`: the outcome was inactive.

In the case of `C=CCOCC(CO)(CO)CO`, the compound was called inactive.

Turning to `c1cc2cccc3c4cccc5cccc(c(c1)c23)c54`, the call was inactive.

For the compound `CCCC=O`, the outcome was inactive.

For `CCOC(OCC)C(=O)c1ccccc1`, the compound was called inactive.

As for `FC1(F)C=CC(F)(F)C1(F)F`, the compound was classed as inactive.

For a further assay, the target named is Retinoic acid receptor alpha (Homo sapiens) (UniProt P10276). Put plainly: ATG_RARa_TRANS: Attagene TRANS-FACTORIAL HepG2 Assay for human Retinoic Acid Receptor alpha (RARa) (AID 2283005). The method in brief: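 HepG2 transiently transfected with multiplex GAL4-UAS reporter units including a human RARa–GAL4 chimera; 24 h compound exposure. Reporter mRNA quantified by RT-PCR, 6-FAM labeling and capillary electrophoresis; gain of signal versus DMSO.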
Chain of Retinoic acid receptor alpha (Homo sapiens) (P10276 whole entry, looked up, the tested form may be a part): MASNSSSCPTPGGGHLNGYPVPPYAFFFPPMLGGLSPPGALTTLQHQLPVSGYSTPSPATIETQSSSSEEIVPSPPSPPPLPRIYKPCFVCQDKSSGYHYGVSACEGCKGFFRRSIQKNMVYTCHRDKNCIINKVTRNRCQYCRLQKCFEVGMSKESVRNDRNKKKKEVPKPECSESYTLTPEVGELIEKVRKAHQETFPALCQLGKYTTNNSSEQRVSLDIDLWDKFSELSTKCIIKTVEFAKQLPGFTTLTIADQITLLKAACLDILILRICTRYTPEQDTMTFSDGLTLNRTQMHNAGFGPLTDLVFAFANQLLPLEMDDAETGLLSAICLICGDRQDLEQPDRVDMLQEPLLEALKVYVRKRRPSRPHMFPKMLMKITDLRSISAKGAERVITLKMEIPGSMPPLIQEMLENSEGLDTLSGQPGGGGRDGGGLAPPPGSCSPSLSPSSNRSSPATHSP
In the case of `CC(O)COc1ccccc1` (configuration not stated), the result was inactive.

In the case of `CCN(CCC#N)c1ccccc1`, the outcome was inactive.

As for `CC(C)CCOCCC(C)C`, the compound was classed as inactive.

Consider `FC(F)(F)C(F)(F)C(F)(F)Br`, for which the outcome was inactive.

Consider `CCCCCCCCCCCCCCCC(=O)OC`, for which the compound was called inactive.

For the compound `Cc1ccc(S(=O)(=O)O)cc1`, the outcome was inactive.

As to `C=CCOCC(CO)(CO)CO`, the compound was called inactive.

For the compound `CCCC=O`, the call was inactive.

Turning to `CCOC(OCC)C(=O)c1ccccc1`, the compound was called inactive.

For another assay, the target named is Peroxisome proliferator-activated receptor gamma (Homo sapiens) (UniProt P37231). The assay can be described thus: ATG_PPARg_TRANS: Attagene TRANS-FACTORIAL HepG2 Assay for human Peroxisome Proliferator-activated Receptor-gamma (PPARg) (AID 2283007). Put shortly:
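Chimeric NR-Gal4 transactivation is measured in transiently transfected HepG2 cells by reporter mRNA induction at 24 h. Detection uses RT-PCR with fluorescent labelling and capillary electrophoresis; DMSO defines baseline.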
With `CCOCCOCC`, the compound was called inactive.

As to `COCC1CCC(CO)CC1` (configuration not stated), the call was inactive.

On to `CC(O)COc1ccccc1` (configuration not stated), for which the outcome was inactive.

With `c1cc[nH]c1`, the result was inactive.

As for `CCN(CCC#N)c1ccccc1`, the compound was called inactive.

For the compound `Oc1cccc2c(O)cccc12`, the AC50 is 48.4 µM (active).

On to `O=C1Cc2ccccc2N1c1c(Cl)cccc1Cl`, for which the result was inactive.

Take `O=C(C=C(O)C(F)(F)F)C(F)(F)F`: the call was inactive.

Take `FC(F)(F)C(F)(F)C(F)(F)Br`: the call was inactive.

Take `C=CC(F)(F)C(F)(F)C(F)(F)C(F)(F)F`: the outcome was inactive.

For the compound `CCCCCCCCCCCCCCCC(=O)OC`, the compound was called inactive.

For the compound `CCC(=O)C=Cc1ccc(OC)cc1`, the AC50 was 24.6 µM (active).

In the case of `CCOC(=O)c1nc(C(Cl)(Cl)Cl)n(-c2ccc(Cl)cc2Cl)n1`, the AC50 is 40.4 µM (active).

Consider `CC(C)(C)c1ccc(CCC=O)cc1`, for which the outcome was inactive.

`C=CCOCC(CO)(CO)CO`: the compound was classed as inactive.

For the compound `c1cc2cccc3c4cccc5cccc(c(c1)c23)c54`, the call was inactive.

Take `C/C=C/C(=O)C1=C(C)CCCC1(C)C`: the AC50 is 64.7 µM (active).

With `CCOC(OCC)C(=O)c1ccccc1`, the outcome was inactive.

For `CCCCCCCC(OC)OC`, the call was inactive.

In the case of `NCc1cccc(CN)c1`, the compound was classed as inactive.

`FC1(F)C=CC(F)(F)C1(F)F`: the outcome was inactive.

As for `CCc1ccccc1O`, the result was inactive.

As for `O=C(Nc1ccc(Cl)c(Cl)c1)c1cc(Cl)cc(Cl)c1O`, the AC50 is 4.33 µM (active).
